The text below walks through data of PubChem BioAssay (NCI).

Compounds without any hit were thinned out: in the full panel of roughly 83,000, 20% have a hit.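 Each cell line was grown in a 96-well plate and treated with one concentration of compound for 48 hours. Values below 10 were considered active.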 A number with no mark means an inactive call. Calls of active or inactive are those of the source.

Common to all, as to assay: NCI-60 one-dose screen, 48 h (100 = growth as untreated, 0 = no growth, -100 = all killed)
Holding throughout (details): 10 µM unless noted

Test [1] has as its system NCI-H23 lung.
Test [2] deals with NCI-H226 lung.
In test [3] the test system is NCI-H322M lung.
Test [4] deals with HOP-62 NSCLC.
In test [5] the test system is NCI-H460 lung.
The subject of test [6] is HOP-92 NSCLC.
For test [7], the system named is NCI-H522 lung.
Test [8] has as its system A549/ATCC NSCLC.
Test [9] has as its system 786-0 renal.
Test [10] relates to COLO 205 colon.
Test [11] has as its system DU-145 prostate.
Test [12] deals with K-562 leukemia.
Test [13] concerns MALME-3M melanoma.
Test [14] relates to RXF 393 renal.
The test system of test [15] is SF-268 CNS.
Test [16] has as its system SF-295 CNS.
Test [17] has as its system SF-539 CNS.
The test system of test [18] is UACC-257 melanoma.
Test [19] concerns M14 melanoma.
For test [20], the system named is MDA-MB-231 breast.

Regarding `CC(C)C(C)(C)C(=O)C(C)(C)C(C)(C)C`, the growth was 90.6% in test [1]; 90.5% in test [2]; 97.9% in test [3]; 103% in test [4]; 101% in test [5]; 88.3% in test [6]. The growth was 92.4% in test [7]; 93.3% in test [8]; 108% in test [9]; 104% in [10]; 107% in test [11]; 96.8% in test [12]. Further, the growth in test [13] was 92.6%; in [14], 104%; in test [15] it was 102%; in test [16], 95.8%; in test [17], 98.8%; in [18], 92.6%. In test [19], the growth was 114%.

Consider `COc1ccc(-c2csc(NC(=O)Nc3nc(-c4ccc(OC)cc4)cs3)n2)cc1`, for which the growth in test [1] is 66.8%; in test [2] it was 70.6%; in test [3], 90.1%; in test [4], 106%; in test [5], 84.7%; in [6], 89%. Further, the growth was 92.5% in test [7]; 81.3% in test [8]; 97.8% in [9]; 98.5% in test [10]; 72.8% in [11]; 67.5% in test [12]. The growth in test [20] was 92.9%; in [14] it was 98.5%; in test [15] it was 81.9%; in [16] it was 87.9%; in test [17], 90%; in [18], 67.4%.

In the case of `NC(=O)NCCO`, the growth in test [1] is 98.9%; in test [2], 95%; in test [3], 109%; in [4], 102%; in test [5], 104%; in test [6], 111%. The growth in [7] was 95.2%; in test [8], 93%; in test [9] it was 107%; in test [10] it was 116%; in test [11], 110%; in test [12] it was 99.2%. The growth in test [13] was 97.4%; in test [14] it was 102%; in [15] it was 101%; in test [16], 95.6%; in test [17], 103%; in test [18], 97.8%. In addition, the growth in [19] is 107%.

`C/C(=N\N=C(/C)c1cccc([N+](=O)[O-])c1)c1cccc([N+](=O)[O-])c1`: the growth is 90.3% in [1]; 111% in [2]; 96.1% in [3]; 74.3% in [4]; 86.4% in test [5]; 87.5% in test [6]. Also, the growth in test [7] was 57.3%; in test [8], 79.3%; in test [9], 77.4%; in test [10], 79.8%; in test [11], 95.3%; in test [12], 98.3%. The growth in test [13] was 85%; in test [14], 93.9%; in test [15] it was 80.2%; in test [16], 95.8%; in [17], 93.4%; in test [18] it was 87.6%. In test [19], the growth was -36.5% (active).

As to `Cn1c(=O)[nH]c2ccccc2c1=O`, the growth was 104% in test [1]; 109% in test [2]; 105% in test [3]; 99.6% in test [4]; 111% in [5]; 143% in test [6]. Also, the growth in test [7] is 96.6%; in test [8] it was 100%; in test [9], 97.5%; in test [10], 114%; in test [11] it was 104%; in [12], 103%. Also, the growth in test [13] was 100%; in test [14] it was 102%; in test [15] it was 107%; in [16] it was 94.4%; in [17] it was 98.8%; in [18], 102%. For the same molecule, the growth in [19] is 107%.

Consider `COc1ccc(Br)c(C=O)c1`, for which the growth was 91.4% in test [1]; 84.5% in test [2]; 89.8% in test [3]; 67.4% in [4]; 101% in [5]; 68.8% in [6]. The growth in [7] is 98.2%; in test [8] it was 92.6%; in test [9] it was 69.3%; in test [10], 102%; in [11], 88.1%; in [12] it was 11.6%. For the same molecule, the growth in test [13] was 66.2%; in test [14], 80.1%; in test [15], 60.8%; in test [16] it was 65.7%; in test [17], 30.5%; in test [18] it was 79.7%. Further, the growth in test [19] was 46.1%.

As to `C=CC1=NC(C)(C)CC(C)O1` (configuration not stated), the growth in test [1] was 114%; in test [2] it was 111%; in [3], 108%; in [4] it was 110%; in [5], 104%; in test [6], 105%. Further, the growth in [7] is 97.5%; in test [8], 104%; in test [9], 103%; in [10], 116%; in [11] it was 113%; in [12], 107%. Also, the growth in test [13] was 107%; in test [20], 110%; in [15], 109%; in test [17] it was 97.8%; in [18], 95.4%; in test [19], 112%.

Turning to `Nc1nnc2cc(F)ccc2n1`, the growth was 90.6% in [1]; 96.3% in [2]; 106% in test [3]; 101% in test [4]; 107% in [5]; 85.2% in test [6]. Further, the growth in test [7] was 99.8%; in test [8], 113%; in test [9], 105%; in [10], 134%; in test [11], 102%; in test [12], 97.2%. Also, the growth in [13] was 107%; in test [20] it was 102%; in [15], 99.6%; in test [17], 107%; in test [18], 110%; in test [19], 99.3%.

On to `c1ccc(Oc2c3ccccc3nc3ccccc23)cc1`, for which the growth in [1] is 8.18% (active); in test [2] it was 47.9%; in [3] it was 56.3%; in test [4], 16.1%; in test [5], 3.68% (active); in test [6] it was 8.21% (active). For the same molecule, the growth is -27.4% (active) in test [7]; 34.1% in test [8]; 1.82% (active) in [9]; -10.5% (active) in [10]; 8.05% (active) in test [11]; 8.65% (active) in test [12]. Moreover, the growth is 31.2% in [20]; 25.4% in test [14]; 22.7% in test [15]; -39.1% (active) in test [16]; -19.6% (active) in [17]; 56.7% in test [18].
